Results taken from PubChem BioAssay (NCATS).
Inconclusive results are not listed. Active and inactive are the calls of the source. Unless noted, the rule behind the calls is not given here.

Key:
[1] = qHTS profiling of the MIPE4 collection as inhibitors of Plasmodium falciparum (3D7) proliferation (AID 743344);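 note: scaled between DMSO vehicle wells and 0.29 µM artemisinin as full inhibition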; conditions: P. falciparum 3D7 in erythrocytes, SYBR Green DNA fluorescence, 72 h; at 28.5 µM unless noted
How it was run: (§1)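 Parasite DNA was quantified by SYBR Green I fluorescence (ex 485, em 535 nm) after overnight lysis in saponin/Triton buffer at room temperature. Cultures at 0.3% parasitemia and 2.5% hematocrit were first exposed to compound for 72 h at 37 C; signals were normalised to artemisinin (0.29 uM) and vehicle wells.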

[2] = qHTS profiling of the MIPE4 collection as inhibitors of Plasmodium falciparum (DD2) proliferation (AID 743345); conditions: P. falciparum Dd2 in erythrocytes, SYBR Green DNA, 72 h; at 28.5 µM unless noted
How it was run: as §1

[3] = qHTS profiling of the MIPE4 collection as inhibitors of Plasmodium falciparum (DD2) proliferation (Rep 2) (AID 743346); conditions: P. falciparum Dd2 in erythrocytes, SYBR Green DNA, 72 h; at 28.5 µM unless noted
How it was run: as §1

[4] = qHTS profiling of the MIPE4 collection as inhibitors of Plasmodium falciparum (HB3) proliferation (AID 743347);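 note: plate controls were DMSO vehicle wells for no effect and artemisinin wells for full effect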; conditions: P. falciparum HB3 in erythrocytes, SYBR Green DNA, 72 h; at 28.5 µM unless noted
How it was run: as §1

[5] = High-throughput drug toxicity screening in the BPDCN cell line Gen2.2 (AID 1224824); conditions: Gen2.2 BPDCN cells; at 45.8 µM (top of the series) unless noted;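 note: cells exposed to compounds for 48 h before reading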
How it was run: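 Readout is ATP luminescence from Gen2.2 cells after two days of drug exposure in serum-containing medium at 37 °C. Values express percent activity, with vehicle defining full signal and 9.2 uM bortezomib defining zero.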

[6] = High-throughput drug toxicity screening in the BPDCN cell line Cal-1 (AID 1224825); conditions: Cal-1 BPDCN cell viability, qHTS; at 45.8 µM (top of the series) unless noted
How it was run: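 CellTiter-Glo luminescence after 48 h compound exposure; percent activity scaled with DMSO as 100% and bortezomib (9.2 uM final) as 0%. Cal-1 cells seeded at 500/well in RPMI, 10% FBS, no phenol red.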

[7] = qHTS assay for measurement of the activity of small molecule inhibitors on Zika virus induced Caspase-3 activity in human iPSC derived neural progenitor cells (hNPCs) (AID 1224857; active = well fitted curve in the direction sought with a large enough effect; an effect the other way counts as inactive or inconclusive; note: nearly all actives have a fitted effect of over 65% in size; note: potency is the fitted concentration of half-maximal effect)
How it was run: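 Values are percent inhibition of virus-induced caspase-3/7 signal, scaled between uninfected cells and ZIKV-infected cells. Infection used 2 FFU/cell for 6 h after 1 h compound exposure.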

[8] = qHTS assay for measurement of the activity of small molecule inhibitors on Zika virus induced Caspase-3 activity in human astrocytoma cells (AID 1224859; active = well fitted curve in the direction sought with a large enough effect; an effect the other way counts as inactive or inconclusive; note: potency is the fitted concentration of half-maximal effect)
How it was run: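 Compound added 1 h pre-infection; ZIKV 2 FFU/cell on SNB-19 cells, 6 h, 37 C/5% CO2. Caspase-Glo 3/7 luminescence; values as % inhibition of ZIKV-induced caspase activity.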

[9] = qHTS Screen of the MIPE 4.0 Collection Against Ewings Sarcoma (TC71) (AID 1259253; active = well fitted curve in the direction sought with a large enough effect; an effect the other way counts as inactive or inconclusive; note: nearly all actives have a fitted effect of over 40% in size; note: potency is the fitted concentration of half-maximal effect)
How it was run: (§2)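 Dose series incubated 48 h with cells in RPMI plus 5% FBS, glutamine and penicillin/streptomycin; cell viability then quantified via CellTiter-Glo.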

[10] = qHTS Screen of the MIPE 4.0 Collection Against Ewings Sarcoma (EW8) (AID 1259255; active = well fitted curve in the direction sought with a large enough effect; an effect the other way counts as inactive or inconclusive; note: nearly all actives have a fitted effect of over 35% in size; note: potency is the fitted concentration of half-maximal effect;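 for viability: 100% = DMSO-treated cells and 0% = medium-only wells without cells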)
How it was run: as §2

[11] = qHTS Screen of the MIPE 4.0 Collection Against Ewings Sarcoma (TC32) (AID 1259256; active = well fitted curve in the direction sought with a large enough effect; an effect the other way counts as inactive or inconclusive; note: nearly all actives have a fitted effect of over 45% in size; note: potency is the fitted concentration of half-maximal effect)
How it was run: as §2

[12] = qHTS profiling for inhibitors of Plasmodium falciparum (HB3) proliferation (AID 743324; active = well fitted curve in the direction sought with a large enough effect; an effect the other way counts as inactive or inconclusive;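 note: 100% = DMSO vehicle wells and 0% = artemisinin-treated control wells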); conditions: Plasmodium falciparum HB3 blood-stage proliferation; at 28.7 µM (top of the series) unless noted
How it was run: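 SYBR Green fluorescence (485 ex/535 em) of lysed cultures, incubated overnight at room temperature in the dark, quantifies parasite DNA. Infected erythrocytes at 0.3% parasitemia and 2.5% hematocrit were exposed 72 h; values normalized to DMSO and 0.29 uM artemisinin controls.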

[13] = Identifying Small Molecule Inhibitors of Pancreatic Cancer Stem Cells (A2780, Spheroid) (AID 1259357; active = well fitted curve in the direction sought with a large enough effect; an effect the other way counts as inactive or inconclusive;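 note: spheroids pre-formed over 14 days in stem cell medium on hydrogel; compound exposure lasted 48 h before the ATP luminescence read; 100% = DMSO treated cells and 0% = wells without cells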); conditions: Potency: A2780 spheroid viability
How it was run: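 Luminescent ATP readout (CellTiter-Glo) quantifies surviving cells after a 48 h drug incubation. Normalization uses DMSO wells as no inhibition and media-only wells as full inhibition; bortezomib served as positive control.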

[14] = qHTS Screen of the MIPE 4.0 Collection Against Ewings Sarcoma (RDES) (AID 1259252; active = well fitted curve in the direction sought with a large enough effect; an effect the other way counts as inactive or inconclusive;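 note: 100% = DMSO-treated cells and 0% = medium-only wells without cells; nearly all actives have a fitted effect of over 35% in size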)
How it was run: as §2

[15] = qHTS assay to identify small molecule inhibitors of chordoma cells - UCH-1 (AID 1259355; active = well fitted curve in the direction sought with a large enough effect; an effect the other way counts as inactive or inconclusive; note: % is set by controls: 0 for no effect and ±100 for the full control effect; nearly all actives have a fitted effect of over 55% in size)
How it was run: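 Screening used approved and investigational drugs in 15-point titration against 800 seeded cells per well. A fixed combination of auranofin with camptothecin, doxorubicin, rubitecan and topotecan followed compound addition, and growth was scored by CellTiter-Glo after 48hr.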

[16] = qHTS assay to identify small molecule inhibitors of chordoma cells - UCH-2 (AID 1259356; active = well fitted curve in the direction sought with a large enough effect; an effect the other way counts as inactive or inconclusive; note: % is set by controls: 0 for no effect and ±100 for the full control effect)

| Compound | parasite growth, % of DMSO control [1] | parasite growth remaining, % of DMSO control (lower = more inhibition) [2] | parasite growth, % of control (lower = inhibition) [3] | growth, % of control [4] | cell viability, % of control (lower = more cytotoxic) [5] | viability (% of control) [6] | Potency [7] | Potency [8] | Potency [9] | Potency [10] | Potency [11] | remaining proliferation (% of control), lower = more inhibition [12] [%] | Potency [13] | Potency [14] | outcome [15] | outcome [16] |
| --- | --- | --- | --- | --- | --- | --- | --- | --- | --- | --- | --- | --- | --- | --- | --- | --- |
| C[C@@H]1CCO[C@H]2Cn3cc(C(=O)NCc4ccc(F)cc4F)c(=O)c(O)c3C(=O)N12 | 55% | 53.9% | 38.3% | 62.8% | 58.3% | 12.5% | inactive | inactive | 13.2 µM (active) | 20.9 µM (active) |  |  |  |  |  |  |
| Cc1ccccc1-n1c(Cn2nc(-c3cccc(O)c3)c3c(N)ncnc32)nc2cccc(C)c2c1=O | 6.67% | 8.31% |  | 9.11% | 5.88% | 10.5% | inactive | inactive | 9.35 µM (active) | 16.6 µM (active) |  |  |  |  |  |  |
| O=c1cc(-c2ccc(O)c(O)c2)oc2cc(O)cc(O)c12 | 13% |  | 27.8% | 14% | 264% | 68.6% | inactive | inactive | inactive | inactive | inactive |  |  |  |  |  |
| O=C(Nc1cccc(C(F)(F)F)c1)Nc1cc(S(=O)(=O)NC2CC2)ccc1-c1ccsc1 | 52.8% | 82.2% | 51.8% | 78.9% | 316% | 68.8% | inactive | inactive | 20.9 µM (active) |  | 18.7 µM (active) |  |  |  |  |  |
| Cc1nc(C(=O)NCC(=O)O)c(O)c2ccc(Oc3ccccc3)cc12 | 86.9% | 95.5% | 67.9% | 69.9% | 54.1% | 115% | inactive | inactive | inactive | inactive | inactive |  |  |  |  |  |
| CCNC(=O)CCCC=CC[C@@H]1[C@H](C=CC(O)CCc2ccccc2)[C@@H](O)C[C@@H]1O (stereo partly drawn) | 63.1% | 127% | 60.3% | 74.9% | 108% | 21% | inactive | inactive | inactive | 23.5 µM (active) | inactive |  |  |  |  |  |
| Oc1cc(O)cc(C=Cc2ccc(O)c(O)c2)c1 | 39.8% | 76.7% | 32.1% | 50.9% | 3.35% | 3.72% | 23.5 µM (active) | 4.18 µM (active) | 18.7 µM (active) | 18.7 µM (active) |  |  |  |  |  |  |
| COc1cc2c(cc1Cc1cccc(Cl)c1F)c(=O)c(C(=O)O)cn2[C@H](CO)C(C)C | 7.9% | 19% | 16.6% | 3.89% | 19.1% | 11% | inactive |  |  | 23.5 µM (active) |  |  |  |  |  |  |
| CC(=O)Nc1cccc(-n2c(=O)n(C3CC3)c(=O)c3c(Nc4ccc(I)cc4F)n(C)c(=O)c(C)c32)c1 | 5.62% | 6.3% | 9.44% | 2.56% | 11.2% | 7.97% | inactive | inactive |  |  | 23.5 µM (active) | -0.298 | inactive |  |  |  |
| CCN1C[C@H](C)n2c(c(O)c3c(=O)n(Cc4ccc(F)c(Cl)c4)nc(C(=O)NC)c32)C1=O |  |  |  |  | 108% |  | inactive | inactive | inactive | inactive |  |  |  | inactive |  |  |
| COc1c(C)c2c(c(O)c1CC=C(C)CCC(=O)OCCN1CCOCC1)C(=O)OC2 | 16.6% | 18.6% | 15.1% | 9.76% | 164% | 13.5% | inactive | inactive |  | 1.05 µM (active) | 1.32 µM (active) |  |  |  | inactive | inactive |
| c1ccc(-c2oc3ncnc(NC[C@@H]4CCCO4)c3c2-c2ccccc2)cc1 | 36.2% | 72.4% | 41.6% | 19.8% | 343% | 42.1% | inactive |  | 23.5 µM (active) | 18.7 µM (active) | 20.9 µM (active) |  |  |  |  |  |
| CN[C@H]1[C@@H](O[C@@H]2[C@H](O[C@@H]3[C@@H](O)[C@@H](O)[C@@H](N=C(N)N)[C@@H](O)[C@@H]3N=C(N)N)O[C@H](C)[C@@]2(O)C=O)O[C@@H](CO)[C@@H](O)[C@H]1O | 99% [at 9.64 µM] | 94.4% [at 9.64 µM] | 87.4% [at 9.64 µM] | 89.1% [at 9.64 µM] | 122% [at 15.3 µM] | 118% [at 15.3 µM] | inactive | inactive |  | inactive | inactive |  |  |  |  |  |
